Test results reported in PubChem BioAssay AID800 (PCMD, 2007).
Screen size: about 220,000 compounds; about 650 (0.3%) were called active. This is one part of a sample in which actives are shown more often than they occur. Rule as the data show it: active = inhibition above about 40%; inactive = the rest.

target: Coagulation factor XII (Homo sapiens) (UniProt P00748); experiment: human FXIIa protease inhibitors, primary screen, biochemical, 1536-well (AID 800); settings: purified FXIIa, Boc-QGR-AMC fluorogenic substrate, 2 h; at 5 µM; stronger effect = higher value;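 also: 0% = enzyme with no compound and 100% = blank without enzyme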
Sequence (P00748 20-372 limits assumed): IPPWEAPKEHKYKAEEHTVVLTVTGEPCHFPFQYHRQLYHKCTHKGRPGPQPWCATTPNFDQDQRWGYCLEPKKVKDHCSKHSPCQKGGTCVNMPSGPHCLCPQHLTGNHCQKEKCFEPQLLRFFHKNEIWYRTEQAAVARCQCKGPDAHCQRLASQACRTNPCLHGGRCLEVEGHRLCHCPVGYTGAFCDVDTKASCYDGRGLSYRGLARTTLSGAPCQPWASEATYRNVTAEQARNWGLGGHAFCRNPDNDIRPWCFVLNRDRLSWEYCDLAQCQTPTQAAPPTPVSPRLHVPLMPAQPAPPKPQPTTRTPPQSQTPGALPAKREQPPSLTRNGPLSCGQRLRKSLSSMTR
Sequence (P00748 373-615 limits assumed): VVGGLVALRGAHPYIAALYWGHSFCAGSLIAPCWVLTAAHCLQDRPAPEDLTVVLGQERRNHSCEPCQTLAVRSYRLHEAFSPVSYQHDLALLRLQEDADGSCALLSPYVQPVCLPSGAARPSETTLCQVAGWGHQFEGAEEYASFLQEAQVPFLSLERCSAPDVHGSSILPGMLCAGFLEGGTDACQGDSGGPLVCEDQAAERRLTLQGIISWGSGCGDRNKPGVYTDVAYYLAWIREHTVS

inhibition, active:
c1ccc(-n2cccc2)c(N2CCCCC2)c1 46.9%

inhibition, inactive:
NC(=O)CC(NC(=O)Cc1cccc2ccccc12)c1ccc(NCc2cc(F)ccc2F)c([N+](=O)[O-])c1 (configuration not stated) 3.78%
COc1ccc(C2/C=C\CN(S(=O)(=O)c3cccs3)CC(=O)N2Cc2ccc(F)cc2)cc1 (configuration not stated) 9.45%
COc1ccc(SC[C@H](Cc2ccccc2)N2CCN(CCc3ccccc3)CCC2=O)cc1 9.1%
Brc1ccc(-c2nn[nH]n2)cc1 12.5%
Nc1nnn(CC(=O)N/N=C/c2ccc(O)cc2)n1 16.2%
CCc1nnc(NC(=O)CCC(=O)NCc2ccccc2OC)s1 15%
O=C(NNC(=S)NCc1ccccc1)c1ccc(OC(F)F)cc1 -6.41%
O=c1[nH]c(CSc2ccccc2)nc2c1oc1ccccc12 7.45%
COc1c(O)cc2oc(-c3ccc(O)c(O)c3)cc(=O)c2c1O 2.88%
Nc1ccccc1Sc1cc(Cl)nnc1Cl 12.7%
Cc1ccc(/C=C/C(=O)O)cc1S(=O)(=O)N1CCC(Cc2ccccc2)CC1 6.76%
COc1ccc(C(CC(=O)N2CCN(c3ccccc3)CC2)c2c(O)cc(OC)cc2OC)cc1 (configuration not stated) 1.72%
O=C(Nc1cccnc1Oc1ncnc2cc(Cl)ccc12)c1ccc(F)cc1 0.47%
COc1ccc(CCNC(=O)CCn2c(=O)oc3ccccc32)cc1OC 7.51%
COC(=O)CCCC1=CC2=CC(=O)C(C)(OC(=O)c3cccs3)C(=O)C2=CN1CC(C)C (configuration not stated) 7.73%
C=CCCN(Cc1ccccc1)S(=O)(=O)c1ccccc1Br 5.98%
COC(=O)c1cc(S(=O)(=O)N2CCC(C(N)=O)CC2)oc1C 1.7%
Cc1onc(-c2ccc(Cl)cc2)c1-c1ccnn1S(=O)(=O)c1ccc(Cl)cc1 3.87%
C/C(=N/Nc1nc(-c2ccccc2)c(CC(=O)O)s1)c1ccccc1 10.1%
O=c1cc(CCl)nc2scc(-c3ccccc3)n12 6.87%
CC(NC(=S)Nc1ccc(OC(F)F)cc1)c1ccc(F)cc1 (configuration not stated) 10.5%
CN(C)S(=O)(=O)c1ccc(NC(=O)COC(=O)Cn2[nH]c(=O)c3ccccc3c2=O)cc1 -3.32%
COc1cc(OC)c2ccc(=O)oc2c1C(CCN1CCN(c2ccccc2)CC1)c1ccc2c(c1)OCO2 (configuration not stated) 7.95%
O=C(CS(=O)(=O)c1cn(Cc2cccc(F)c2)c2ccccc12)N1CCCCC1 14.4%
O=C(NC1CC1)C1=C[C@H](c2c[nH]c3ccccc23)C[C@H](OCc2ccc(CO)cc2)O1 1.62%
CN(C)c1ccnc2sc3c(=O)n(Cc4ccccc4)cnc3c12 2.78%
